# Bioassay records: PubChem, National Center for Advancing Translational Sciences (NCATS)
# Sampled rows, rich in hits. Any-hit rate of the full collection: about 2.4%.
# IkB sig inh – inhibitors of IkB signaling in ABC-DLBCL cells; 110,000 tested, 0.04% active; Potency, µM (titrated, usually from 57.1 µM), for inactives: top-dose IkBa stabilization activation; ABC-DLBCL IkBa-CBG/CBR dual luciferase ratio, 4 h; response scale: scaled: untreated 0%, proteasome inhibitor 100%; active means well fitted curve in the direction sought with a large enough effect in the signal ratio, not every such curve was filed as active; inconclusive means small, poorly fitted or top-dose-only effect, or a change in a side signal; the % refers to the signal ratio;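 further: the direction sought is a rising ratio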
#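 In this assay, an IκBα–CBG68 fusion accumulates when IKK-driven degradation is blocked; native CBR normalizes for cell number. OCI-Ly3 cells were treated 4 h with compound and doxycycline, then green and red light read after Chroma-Glo addition.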
# p53ts 39C kill – p53ts cell cytotoxicity, nonpermissive temperature. H1299-p53A138V viability at 39C, ATP luminescence, 24 h. Potency, µM (doses to about 46.1 µM), for inactives: at the top dose activity change, negative = cell killing, usual class: cytotoxic. 130,000 tested, 1.5% active; further: on the % scale 0 is the no-effect control and ±100 the full control effect; nearly all actives have a fitted effect of over 55% in size
# Luciferase inh – firefly luciferase inhibition; P08659; purified firefly luciferase, luminescence, 8 min; Potency, µM (doses to about 57.1 µM), inactives show at the highest dose activity change, negative = inhibition, hits mostly inhibitors; 72,000 tested, 2.2% active; AID 411; further: on the % scale 0 is the no-effect control and ±100 the full control effect; nearly all actives have a fitted effect of over 40% in size
# Target sequence (P08659 whole entry, looked up): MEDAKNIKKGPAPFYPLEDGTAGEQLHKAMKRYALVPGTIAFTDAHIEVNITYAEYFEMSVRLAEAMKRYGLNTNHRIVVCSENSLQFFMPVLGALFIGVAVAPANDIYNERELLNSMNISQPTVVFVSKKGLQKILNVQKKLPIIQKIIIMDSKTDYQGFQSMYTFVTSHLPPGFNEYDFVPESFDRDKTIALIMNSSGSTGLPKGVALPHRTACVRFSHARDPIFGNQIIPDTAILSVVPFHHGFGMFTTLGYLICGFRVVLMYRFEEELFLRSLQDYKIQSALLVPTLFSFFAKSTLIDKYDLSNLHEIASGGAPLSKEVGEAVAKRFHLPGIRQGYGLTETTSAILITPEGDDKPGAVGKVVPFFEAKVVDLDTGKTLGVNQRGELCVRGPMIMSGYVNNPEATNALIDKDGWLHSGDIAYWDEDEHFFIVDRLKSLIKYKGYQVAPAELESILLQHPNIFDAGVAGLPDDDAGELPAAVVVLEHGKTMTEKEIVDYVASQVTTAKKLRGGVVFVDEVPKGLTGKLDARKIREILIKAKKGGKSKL
#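 Firefly luciferase (PKLight detection mix) with 10 uM ATP in pH 7.2 imidazole buffer (KCl, MgCl2, Tween 20, BSA). Compounds tested across a concentration series (qHTS). Luminescence read after 8 min at ambient temperature.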
# Imprint erasure – induces erasure of genomic imprints in mouse ES cells; mouse ES Peg3-LacZ reporter, beta-gal luminescence, 40 h; 110,000 tested, 0.02% active; Potency, µM (series often up to 60.7 µM), without a hit: at the top dose activity change, positive = activation, usual class: activators
#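 Imprint erasure is scored as LacZ activity from the silenced maternal Peg3 allele in feeder-free female ES cells cultured 40 h with LIF. Luminescence is normalized to in-plate negative controls and fitted to the Hill equation.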
# p53ts 32C kill – cytotoxicity in p53ts cells at permissive temperature | H1299-p53A138V at 32C, ATP luminescence viability, 24 h | Potency, µM (top dose mostly 46.1 µM), for inactives: at the highest dose activity change, negative = cytotoxicity, actives largely listed as cytotoxic | 130,000 tested, 0.93% active | AID 924;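 further: 0% = DMSO and -100% = full killing by reference compound; nearly all actives have a fitted effect of over 55% in size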
#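 ATP-content luminescence (ATPlite) read-out after 24 h compound exposure at 32C in H1299-p53A138V cells (600/well). Tested up to 46 uM. Normalized to DMSO (0%) and 100 uM tamoxifen (100% killing); Hill-fit AC50.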
# An asterisk follows results filed as active; ? = inconclusive; / = not tested or not shown; ! = not active in a repeat; [ ] = dose if it differs, or a comment. Unless noted, the call rests on the fitted dose curve; in most records, active means well fitted curve in the direction sought with a large enough effect; inconclusive means small, poorly fitted or top-dose-only effect, or another doubt; inactive means no such curve, though single readings can be large; an effect the other way counts as inactive or inconclusive. Potency means the concentration at half of the fitted maximal effect.
SMILES,IkB sig inh,p53ts 39C kill,Luciferase inh,Imprint erasure,p53ts 32C kill
CN(C)c1ccc(C(=O)Nc2nc3c(s2)CCCC3)cc1,?,?,5.01µM*,-89.8%,?
Cc1ccc(-n2ncc3c(N(C)Cc4ccccc4)ncnc32)cc1,1.6%,15.8µM*,/,-12.5%[10.9 µM],?
Cc1ccc(-c2cc(-c3cccc(F)c3)n[nH]2)c(O)c1,?,-18.3%,12.6µM*,-14.3%,-19.7%
CN(C)c1ccccc1C(=O)c1ccccc1N(C)C,10.3%,?,25.1µM*,-32.8%,-26.2%
CCN(CC)S(=O)(=O)c1ccc2c(c1)c(=O)c(C(=O)NCc1ccccc1)cn2C,-0.5%,2.6%,/,11.6%[10.9 µM],-12.2%
CC(=O)c1ccc(NC(=O)c2cc(-c3ccc4c(c3)OCO4)on2)cc1,4.1%,20.2%,/,7.4%[10.9 µM],8.2%
Cc1ccc(-c2cc(C(=O)Oc3ccccc3)c3cc(C)ccc3n2)cc1,?,-19.1%,/,-5.8%[10.9 µM],-16.8%
COc1cc(/C=C/C(=O)c2cccs2)cc(OC)c1OC,/,?,/,-30.6%,6.31µM*
CCCOc1ccc(Oc2nc(NC)nc(N3CCOCC3)n2)nn1,?,-11.8%,/,-6.2%[10.9 µM],1.4%
Cc1ccc(-n2ncc3c(N(CCO)Cc4ccccc4)ncnc32)cc1,-1.9%,?,/,-10.0%[10.9 µM],-16.6%
Cc1ccc(C(=O)Nc2onc3c2CCCC3)cc1,-0.7%,6.31µM*,/,-15.2%[10.9 µM],3.98µM*
CSc1ncc(Cl)c(C(=O)Nc2ccc(S(=O)(=O)N3CCC(C)CC3)cc2)n1,0.1%,-17.7%,/,-5.4%[10.9 µM],4.8%
CCN(c1ccccc1)c1ncnc2c1cnn2-c1ccc(OC)cc1,?,12.6µM*,/,-4.5%[10.9 µM],?
CCCCN1C(=O)C(O)(CC(=O)c2ccc(C(C)(C)C)cc2)c2ccccc21 (stereo not given),?,12.6µM*,/,-11.9%[10.9 µM],?
O=C(Cc1cc(=O)[nH]c(=O)[nH]1)N1CCC(Cc2ccccc2)CC1,1.3%,?,10µM*,-15.2%,10µM*
Oc1ccccc1-c1cc(-c2ccc3c(c2)OCCO3)n[nH]1,?,?,3.16µM*,-86.1%,12.6µM*
COC(=O)Nc1nc2c(s1)CCCC2,/,-7.0%,/,/,2.7%
Cc1cccc(-n2ncc3c(Nc4ccc(Oc5ccc(Cl)cc5)cc4)ncnc32)c1,?,39.7%,/,-14.1%[10.9 µM],29.1%
O=C(NC1=NCCS1)c1cccs1,-2.5%,7.3%,-0.2%,-2.9%,-11.2%
Nc1nc(Nc2cccc(F)c2)nc2ccccc12,0.0%,12.6µM*,10µM*,-85.6%,?
CCOc1c(Cl)cc(CNc2ccc3[nH]c(=O)[nH]c3c2)cc1OC,3.2%,-13.1%,/,-6.9%[10.9 µM],7.4%
CCOc1ccc(NC(=O)c2ccccc2OC)cc1,-0.8%,3.98µM*,3.16µM*,-40.3%,12.6µM*
CCOC(=O)c1sc(N2C(=O)c3oc4cc(C)c(C)cc4c(=O)c3C2c2ccc(C)cc2)nc1C (stereo not given),2.1%,20.5%,/,3.4%[10.9 µM],15.8%
Cc1ccc(C2NC(=O)NC3=C2CCc2ccccc23)cc1 (stereo not given),-0.6%,-9.8%,12.6µM*,-18.8%,-25.1%
O=S(=O)(c1ccc(Cl)cc1)c1nc(-c2cccs2)oc1SCc1ccccc1F,-6.5%,-23.1%,/,-14.3%[10.9 µM],13.0%
SMILES,IkB sig inh,p53ts 39C kill,Luciferase inh,Imprint erasure,p53ts 32C kill
COc1ccccc1-c1nc2cc3ccccc3cc2nc1-c1ccccc1OC,/,-7.5%,/,/,/
Cc1ccc(Sc2ccc(N3CCC(C(=O)Nc4cc(C)cc(C)c4)CC3)nn2)cc1,?,12.6µM*,/,-1.1%[10.9 µM],?
CCOC(=O)C1(N(CC)CC)Sc2cc(C)ccc2NC1=O (stereo not given),5.5%,15.8µM*,-1.7%,-29.7%,-17.5%
Cc1ccc(C(=O)OCC(=O)c2ccc(Cl)s2)s1,0.8%,-9.4%,15.8µM*,-6.8%,4.2%
CCC1CCCCN1CCCNC(=O)c1cc2c(Cl)nc3ccc(C)cc3c2s1 (stereo not given),-5.4%,12.6µM*,/,-16.0%[10.9 µM],-14.3%
Cc1nn(C)cc1/C=C/C(=O)c1cccs1,/,?,/,/,12.6µM*
CCc1c(C)sc2c1CCN(C(=O)Nc1cc(C)ccc1OC)C2c1ccc(F)cc1 (stereo not given),0.7%,-0.4%,/,-23.5%[10.9 µM],0.0%
CC1=C(C(=O)OC2CCCCCC2)C(c2ccc(Cl)cc2)CC(=O)N1 (stereo not given),?,?,/,-8.6%[10.9 µM],1.9%
Cc1ccc(S(=O)(=O)c2c(C)nn(C(C)(C)C)c2OC(=O)c2ccc(Br)o2)cc1,?,-21.5%,-1.1%,-24.8%,10µM*
Cc1ccc(Cl)cc1N1CCN(CCCNC(=O)c2nnc(Cc3cccc(Cl)c3)o2)CC1,?,12.6µM*,/,-14.5%[10.9 µM],-4.5%
Cc1ncsc1C(=O)Nc1nc2c(s1)CC(C)CC2 (stereo not given),?,15.8µM*,10µM*,-87.7%,?
Cc1ccc2[nH]c(-c3cccc(N)c3)cc2c1,1.4%,-8.1%,12.6µM*,-9.5%,-4.0%
O=C(Nc1ccc(C(=O)N2CCCCC2)cc1)c1nsc2ccccc12,?,3.16µM*,/,-69.0%[10.9 µM],3.16µM*
Cc1ccc(Cl)cc1NC(=O)c1ccc(NC(=O)N2CCSc3ncccc32)cc1,?,-21.1%,/,-3.6%[10.9 µM],4.9%
CCn1nc(NC(=O)c2ccccn2)c2cc3cc(C)ccc3nc21,13.9%,-12.6%,7.94µM*,-17.5%,-12.5%
COc1ccccc1NC(=O)Cn1nnc(C(=O)Nc2ccccc2)c1N,-1.5%,-15.7%,-3.3%,-1.1%,-6.7%
Cc1ccc(N2CC(NC(=O)Cc3cccs3)CC2=O)cc1C (stereo not given),-1.1%,-3.5%,/,-7.8%[10.9 µM],-8.7%
CCOC(=O)c1sc(NC(=O)c2ccco2)nc1C,2.0%,-14.6%,-6.7%,-53.6%,-29.6%
O=c1c(-c2ccc(F)cc2)nc2cnc(N3CCNCC3)nc2n1-c1ccccc1,-1.8%[11.4 µM],?,-1.7%[11.4 µM],-29.8%,12.6µM*
O=C(NCCN1CCOCC1)c1cc2ccccc2o1,-3.1%,-2.2%,5.4%,/,-2.1%
O=C(Nc1nc2c(s1)C(=O)CCC2)c1ccccc1,?,15.8µM*,12.6µM*,-93.3%,12.6µM*
Cc1cc(C(C)(C)CC(C)(C)C)ccc1OCCOCC[N+](C)(C)Cc1ccccc1,3.1%[25.6 µM],25.1µM*!,2.5%[25.5 µM],-32.7%,25.1µM*!
C/C(=C\C(=O)Nc1nccs1)c1ccccc1,?,?,25.1µM*,-26.2%,?
Cc1ccsc1C(=O)OCc1csc(-c2ccccc2)n1,?,?,7.94µM*,-93.2%,?
C#C[C@@]1(O)CC[C@H]2[C@H]3CCC4=Cc5oncc5C[C@]4(C)[C@@H]3CC[C@@]21C,16.9%,/,-1.0%,/,/
CCN(CC)c1ccc(NC(=O)C2CCCN(S(=O)(=O)c3ccc4c(c3)oc(=O)n4C)C2)c(C)c1 (stereo not given),2.0%,0.5%,/,-18.7%[10.9 µM],2.4%
CCOC(=O)c1ccc(NS(=O)(=O)c2ccc3[nH]c4c(c3c2)CCCCC4)cc1,?,15.8µM*,/,-12.5%[10.9 µM],?
Cc1ccccc1Nc1c(-c2ccc(N3CCOCC3)cc2)nc2ncccn12,1.7%,3.98µM*,/,-9.5%[10.9 µM],12.6µM*
